Screening data as filed in PubChem.
Only a sample is shown.
aSyn UTR act: Activators working through SNCA 5'UTR binding (MLPCN); activity score, % (tested at 7.5 µM), hits read low; AID 1814; alpha-synuclein 5'UTR reporter, activators screen; 7.1% of 300,000 active; in the data active means activity score below about -60%
Of the large screens only hits and unclear results are named; the others gave an inactive call.

CCOc1cccc(/C=C2\NC(=S)N(c3ccccc3)C2=O)c1O	aSyn UTR act -147.8
CCC(C)c1ccc(NC(=O)Nc2cccnc2)cc1 (stereo not drawn)	aSyn UTR act -155
Cc1ccc(OCC(=O)Nc2ccc3c(c2)OCO3)c([N+](=O)[O-])n1	aSyn UTR act -111
C/C(=N\NC(=O)c1cccs1)C(C)(C)C	aSyn UTR act -94
CCCCc1ccc(-c2nc(NC(=O)C3C4CCC(O4)C3C(=O)O)sc2C)cc1 (stereo not drawn)	aSyn UTR act -128
Clc1ccc(-c2noc(CN3CCOCC3)n2)cc1	aSyn UTR act -86
Cn1cc(/C=N\NC(=O)c2cccs2)c2ccccc21	aSyn UTR act -280.2
Fc1ccc(-c2nnc(-c3ccc(F)cc3)o2)cc1	aSyn UTR act -185
CCOC(=O)Cc1csc(NC(=O)c2sc3nc4c(C)cc(C)cc4cc3c2N)n1	aSyn UTR act -94
c1ccc(-c2csc(-c3cccnc3)n2)cc1	aSyn UTR act -78
O=C(NCCC1=CCCCC1)c1ccc(Br)o1	aSyn UTR act -83
Cc1cc(C(=O)COC(=O)c2ccc(Br)o2)c(C)n1C	aSyn UTR act -111.8
O=C(Cc1ccccc1)N/N=C/c1ccc2c(c1)OCO2	aSyn UTR act -139.7
CN1CCN(c2ccc(NC(=O)c3ccc4ccccc4c3)cc2)CC1	none
C/C(=N\Nc1ccc(F)cc1F)c1ccc(Br)s1	aSyn UTR act -81
O=C(NC1CCCCCCC1)NC1CCCCC1	aSyn UTR act -127
CN(C)CCCN(C(=O)c1ccc(C(=O)c2ccccc2)cc1)c1nc2cc3c(cc2s1)OCO3	none
O=C(O)CCCN1C(=O)/C(=C/c2ccc(-c3nc4ccccc4s3)o2)SC1=S	aSyn UTR act -75.6
O=C(Nc1ccc(F)cc1F)c1ccc2nc(N3CCOCC3)sc2c1	aSyn UTR act -62.5
CCOC(=O)c1cn2ccc(C)cc2n1	aSyn UTR act -107
Oc1ccc(CNc2ccccc2F)c2cccnc12	none
Cc1cc(C)nc(Nc2nc3ccccc3[nH]2)n1	aSyn UTR act -109.1
CC1CCN(c2c(NCc3ccc(C(=O)N4CCc5ccccc54)cc3)c(=O)c2=O)CC1	none
N/C(=N\NC(=O)c1ccc(Cl)cc1)c1cnccn1	aSyn UTR act -67
CC1N/C(=C\C(=O)c2ccccc2)N(O)C1(C)C (stereo not drawn)	aSyn UTR act -124
CCOc1ccc(-c2cc(C(=O)NN)[nH]n2)cc1	aSyn UTR act -68.6
O=C(CNc1cccc(F)c1)N1CCc2ccccc2C1	aSyn UTR act -195.3
Cc1ccc(SCc2cn3cc(Cl)ccc3n2)cc1	aSyn UTR act -136
CCOC(=O)C(C#N)c1ccccn1 (stereo not drawn)	aSyn UTR act -69.6
CCOC(=O)C1CCN(C(=O)C2CCN(c3ncnc4c3nc3n4CCCCC3)CC2)CC1	aSyn UTR act -108
Cc1cccc(/C(N)=N/OC(=O)CCCc2ccccc2)c1	aSyn UTR act -89
O=C(/C=C/c1cccc(F)c1)N1CCc2ccccc21	aSyn UTR act -111
Cc1ccccc1NC(=O)CSc1nnc(-c2ccccn2)o1	aSyn UTR act -77.1
O=C(Nc1ccccc1)c1cnc[nH]1	aSyn UTR act -68
COc1ccc(NC(=O)/C=C/C(=O)O)cc1Cl	aSyn UTR act -105
COc1cnn(-c2ccc(C)cc2)c(=O)c1SCc1ccccc1	aSyn UTR act -77
Cc1occc1C(=O)N/N=C/C(Br)=C\c1ccccc1	aSyn UTR act -108
COc1ccc(CCNC(=O)C2CC(c3cccc([N+](=O)[O-])c3)=NO2)cc1 (stereo not drawn)	aSyn UTR act -112
C/C(=N\NC(=O)c1ccccc1F)c1ccc(C#N)cc1	aSyn UTR act -64
N#Cc1cccc(NCC(=O)Nc2ccc3c(c2)OCCO3)c1	aSyn UTR act -69
COc1ccccc1OCC(=O)Nc1ccc2c(c1)OCCO2	aSyn UTR act -89
O=C(Nc1ccc(Nc2ccccc2)cc1)c1cccc(F)c1	aSyn UTR act -265.2
CCC1CCCCN1C(=O)CSc1nnc(-c2ccc(Cl)s2)o1 (stereo not drawn)	aSyn UTR act -62
CC1CCN(c2ccc(-c3cccs3)nn2)CC1	none
CCOc1ccc(C(=O)NC2=NCCS2)cc1	aSyn UTR act -85
Cc1nc2nc(-c3ccc(Cl)cc3)nn2c(C)c1Cl	aSyn UTR act -234.9
CCn1c(SCc2ccccc2Cl)nc2ccccc21	aSyn UTR act -97
O=C(/C=C/c1ccc(O)cc1)c1ccc(O)cc1O	aSyn UTR act -244
C/C(=N/NC(=O)c1ccc2c(c1)OCO2)c1ccc(NC(=O)C(F)(F)F)cc1	aSyn UTR act -127
COC(=O)C(C)N1C(=O)S/C(=C/c2cc(C)n(-c3ccccn3)c2C)C1=O (stereo not drawn)	aSyn UTR act -83
Cc1ccccc1OCc1nc(-c2cccnc2)no1	aSyn UTR act -70.6
COCCn1c(C)cc(C2=NNC(=Nc3ccccc3)SC2)c1C	aSyn UTR act -79
CCN1CCN(Cc2ccc(NC(=O)c3ccc(C)c(/C=C/c4cnc(Nc5cc(N6CCNCC6)nc(C)n5)cn4)c3)cc2C(F)(F)F)CC1	none
O=C(CCC(=O)c1ccc[nH]1)c1ccc(Cl)cc1	aSyn UTR act -115.8
CCOc1ccc(/C=C2\SC(=S)N(CCCC(=O)NCCCN3CCOCC3)C2=O)cc1	none
Cc1cc(C(=O)COC(=O)c2ccc(Cl)c(S(N)(=O)=O)c2)c(C)n1CC1CCCO1 (stereo not drawn)	aSyn UTR act -104.0
CCOC(=O)CSc1nc2ccc(N3CCOCC3)cc2c(=O)n1Cc1ccc2c(c1)OCO2	aSyn UTR act -82
Cc1cnc(NC(=O)c2ccc(OCC3CCCO3)cc2)s1 (stereo not drawn)	none
Cc1cc(C)n(-c2nnc(NC34CC5CC(CC(C5)C3)C4)nn2)n1	aSyn UTR act -172.2
COc1cc(C=O)ccc1OCC(=O)Nc1ccc2c(c1)OCO2	aSyn UTR act -90
Nc1nc(COc2ccc(Cl)cc2)cs1	aSyn UTR act -93
O=C1CSC(c2ccc(F)cc2)N1c1nc2ccccc2s1 (stereo not drawn)	aSyn UTR act -91.3
O=C(Nc1ccccn1)c1cc(-c2cccnc2)nc2ccc(Br)cc12	none
Cc1nc(SCC(=O)N2CCc3ccccc32)n[nH]1	aSyn UTR act -68
COc1ccc(NC(=O)c2ccccc2F)cc1Cl	aSyn UTR act -156
O=C(Nc1nc2ccccc2s1)c1ccccc1[N+](=O)[O-]	aSyn UTR act -152.6
CC1(C)C(=O)Nc2ccccc2N1C(=O)Cn1ncc(Cl)c(Cl)c1=O	aSyn UTR act -167
O=C(/C=C/c1ccc(OCc2ccccc2)c(OCc2ccccc2)c1)c1cccnc1	aSyn UTR act -61.6
CCCCc1ccc(-c2nc(-c3ccncc3)no2)cc1	none
Cc1ccc(-c2nn(-c3ccccc3)cc2C=O)o1	aSyn UTR act -88
COc1ccc2c(CC(=O)Nc3nccs3)coc2c1	aSyn UTR act -101
c1ccc(-c2nc(-c3nccc4ccccc34)oc2-c2ccccc2)cc1	aSyn UTR act -82
O=C(Nc1nc(-c2cccs2)cs1)c1ccco1	aSyn UTR act -85
Cc1ccc(NC(=O)C2CCCN(c3ncccn3)C2)cc1F (stereo not drawn)	aSyn UTR act -268.8
Cc1ccc(C)c(OCc2nc3ccccc3[nH]2)c1	aSyn UTR act -112.6
O=C(OCc1ccc(Cl)c(Cl)c1)c1ccc[nH]1	aSyn UTR act -82
Cc1ccc(N2C(=O)c3n[nH]c(C)c3C2c2ccco2)cc1 (stereo not drawn)	aSyn UTR act -65
